Data from PubChem BioAssay.
The source made the active and inactive calls.

Tests used:
[1] = test system: XIP peptide (Xip251-270) binding; assay: XIP fragment 251-270 binding compounds – biochemical, small-molecule microarray, fluorescence 635/667 nm, 0.1 µg/mL protein, primary screen (AID 1182); settings: fluorescent protein binding, 635 nm, higher = more signal, called active from +8 up or from −8 down
XIP peptide (Xip251-270) = assay: compounds binding XIP fragment 251-270 – biochemical, small-molecule microarray, fluorescence 635/667 nm, 0.5 µg/mL protein, primary screen (AID 1183); settings: fluorescence 635 nm, higher = more signal
[2] = blood-stage malaria parasite viability loss – strain 3D7, DAPI fluorescence, 100 nL, primary screen (AID 1184);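 note: parasites grown inside human red blood cells in medium with human serum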; settings: P. falciparum 3D7 growth, 3 d, higher = more signal
[3] = target: Homeobox protein Hox-A13 (Mus musculus) (UniProt Q62424); assay: disruptors of Hoxa13 oligonucleotide interaction – biochemical, fluorescence polarization, labeled oligonucleotide, primary screen (AID 1185); settings: Hoxa13:DNA binding, 15 min, higher = more signal, called active from +8 up or from −8 down
Homeobox protein Hox-A13 (Mus musculus), sequence (Q62424 whole entry, looked up): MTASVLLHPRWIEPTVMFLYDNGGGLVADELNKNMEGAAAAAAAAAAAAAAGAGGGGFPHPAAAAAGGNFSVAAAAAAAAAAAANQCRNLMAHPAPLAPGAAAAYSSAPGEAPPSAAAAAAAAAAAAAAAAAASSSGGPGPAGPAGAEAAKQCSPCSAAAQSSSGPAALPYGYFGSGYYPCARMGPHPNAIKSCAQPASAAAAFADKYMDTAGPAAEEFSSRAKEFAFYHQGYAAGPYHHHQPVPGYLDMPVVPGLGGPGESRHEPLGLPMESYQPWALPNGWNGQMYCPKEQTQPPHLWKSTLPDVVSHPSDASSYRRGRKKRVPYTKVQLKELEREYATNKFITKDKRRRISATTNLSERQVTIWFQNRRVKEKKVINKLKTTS

Row | Structure (SMILES) | composite z-score [1] | composite z-score (XIP peptide (Xip251-270)) | z-score [2] | z-score [3]
1 | O=C1C[C@@H](O)[C@@H](O)[C@@H]2[C@@H]3C(=O)N(C[C@@H]4CCCO4)C(=O)[C@@H]3CC[C@@H]12 | 0.74 (inactive) | 0.592 | -0.223 | 0.368 (inactive)
2 | CCOC(=O)C1=NO[C@@]2(C=C(Br)C3(OCCCO3)[C@H]3O[C@H]32)C1 | 2.67 (inactive) | 0.512 | 0.522 | 0.14 (inactive)
3 | COc1ccc(O[C@H]2C=C[C@@H](c3ccccc3)O[C@@H]2COC(=O)CCC(C)=NOC[C@@H](O)[C@H]2O[C@@H]3OC(C)(C)O[C@@H]3[C@H]2O)cc1 | 0.162 (inactive) | -0.0871 | 0.651 | -5.83 (inactive)
4 | CC(C)(C)N1C(=O)[C@H]2[C@H]3[C@H](O)[C@H](O)CC(=O)[C@H]3CC[C@H]2C1=O | 0.596 (inactive) | 0.556 | -1.08 | 0.117 (inactive)
5 | C#CCCCON=C1[C@H]2CCn3c(=O)n(C)c(=O)n3[C@H]2[C@H](O)[C@@H]2O[C@H]12 | -0.158 (inactive) | 0.442 | 0.275 | 0.292 (inactive)
6 | C[C@@H](c1ccccc1)N1C(=O)[C@H]2[C@H]3[C@H](O)[C@H](O)CC(=NO[C@@H]4O[C@H](CO)[C@@H](O)[C@H](O)[C@H]4O)[C@@H]3CC[C@H]2C1=O | -0.0769 (inactive) | 0.438 | -2.33 | 0.174 (inactive)
7 | COC(=O)[C@@H]1CC[C@@H](C)[C@H](c2ccc(Br)cc2)N1 | -0.0456 (inactive) | 0.0425 | 0.303 | -1.98 (inactive)
8 | CC(=O)OC[C@H]1O[C@@H](ON=C(C)CCN2CCCc3nc(C)c(C)cc32)[C@H](OC(C)=O)[C@@H](OC(C)=O)[C@@H]1OC(C)=O | -0.444 (inactive) | 0.667 | -1.3 | -5.84 (inactive)
9 | CC(C)=CCCC(C)=CCON=C1C[C@@H](O)[C@@H](O)[C@@H]2[C@@H]3C(=O)N(c4cccc(Oc5ccccc5)c4)C(=O)[C@@H]3CC[C@@H]12 | 0.188 (inactive) | 0.352 | -1.58 | -3.76 (inactive)
10 | C#CCCCON=C1C[C@@H](O)[C@@H](O)[C@@H]2[C@@H]3C(=O)N(CC)C(=O)[C@@H]3CC[C@@H]12 | 0.901 (inactive) | 0.555 | -0.0961 | -0.918 (inactive)
11 | C[C@H]1CC[C@H]2C(=O)OC(CO)CN2[C@@H]1c1ccc(Br)cc1 (stereo partly specified) | 0.201 (inactive) | 0.115 | -0.296 | -0.52 (inactive)
12 | O=C1C2=CC[C@H]3C(=O)N(c4cccc(Oc5ccccc5)c4)C(=O)[C@H]3[C@H]2[C@H](O)[C@@H]2O[C@H]12 | -0.0743 (inactive) | 0.182 | 0.86 | -2.99 (inactive)
13 | C[C@@H](c1ccccc1)N1C(=O)[C@H]2[C@H]3[C@H](O)[C@H](O)CC(=NO[C@@H]4O[C@H](CO)[C@@H](O)[C@H](O)[C@H]4O)[C@H]3CC[C@H]2C1=O | -0.0033 (inactive) | 0.216 | -0.648 | -0.285 (inactive)
14 | CCOC(=O)[C@H](CC(C)C)NC(=O)CCC1CC(OC(=O)NCc2cccc3ccccc23)CC2(CCCC(COC(=O)NCCc3ccc(Cl)cc3)O2)O1 (stereo partly specified) | -0.0551 (inactive) | 0.111 | -1.61 | -4.02 (inactive)
15 | C[C@@H]1C=CCC(=O)OC[C@H]2O[C@@H](C=C[C@@H]2O)[C@H](C)C=CCC(=O)OC1 | 1 (inactive) | 0.538 | 0.387 | -0.659 (inactive)
16 | CCN1C(=O)[C@H]2[C@H]3[C@H](O)[C@H](O)CC(=NO[C@@H](C)c4cn([C@H](CO)Cc5ccccc5)nn4)[C@@H]3CC[C@H]2C1=O | 1.13 (inactive) | 0.814 | 0.032 | -2.02 (inactive)
17 | CC(C)CON=C1C[C@@H](O)[C@@H](O)[C@@H]2[C@@H]3C(=O)N(C(C)(C)C)C(=O)[C@@H]3CC[C@H]12 | 1.9 (inactive) | 0.494 | 1.75 | -0.219 (inactive)
18 | CO[C@H]1COC(=O)CC=C[C@@H](C)[C@H](NS(=O)(=O)c2ccc(C)cc2)COC(=O)CCC[C@@H]1C | 0.0922 (inactive) | 0.231 | 1.19 | -0.499 (inactive)
19 | COC(=O)CC=C[C@@H](C)[C@@H](C=NOC[C@H]1O[C@H](c2ccccc2)C=C[C@@H]1Oc1ccc(OC)cc1)OC | 0.0079 (inactive) | -0.294 | 0.201 | -2.94 (inactive)
20 | COC(=O)CC=C[C@@H](C)[C@@H](C=NOCC[C@@H]1C=C[C@H](OC(C)=O)[C@@H](COC(C)=O)O1)NS(=O)(=O)c1ccc(C)cc1 | 0.412 (inactive) | 0.303 | 0.0783 | -5.32 (inactive)
21 | O=C1C[C@@H](O)[C@@H](O)[C@@H]2[C@@H]3C(=O)N(Cc4ccccc4)C(=O)[C@@H]3CC[C@@H]12 | 0.245 (inactive) | 0.5 | 0.328 | -0.967 (inactive)
22 | CCOC(=O)[C@H](CC(C)C)NC(=O)CCC1CC(OC(=O)NCc2cccc3ccccc23)CC2(CCCC(COC(=O)NCCCN3CCCC3=O)O2)O1 (stereo partly specified) | -0.0359 (inactive) | 0.524 | -1.92 | -4.61 (inactive)

Row | Structure (SMILES) | composite z-score [1] | composite z-score (XIP peptide (Xip251-270)) | z-score [2] | z-score [3]
23 | CCCCc1nc2c(c3c1C[C@H](C)OC3)CN(CCOc1ccccc1)CC2 | 1.4 (inactive) | 0.566 | 0.964 | -4.81 (inactive)
24 | COC(=O)CC=C[C@@H](C)[C@@H](C=NO[C@H](C)c1cn([C@H](CO)Cc2ccccc2)nn1)NS(=O)(=O)c1ccc(C)cc1 | -0.418 (inactive) | 0.126 | 0.346 | -6.42 (inactive)
25 | C#CCCCON=C1C[C@@H](O)[C@@H](O)[C@@H]2[C@@H]3C(=O)N(c4cccc(Oc5ccccc5)c4)C(=O)[C@@H]3CC[C@H]12 | 0.332 (inactive) | 0.507 | 0.63 | 0.303 (inactive)
26 | O=C1CCCC=C1C(O)CCCCBr (stereo unspecified) | 0.26 (inactive) | -0.165 | -1.76 | -5.96 (inactive)
27 | C#CCCCON=C1C[C@@H](O)[C@@H](O)[C@@H]2[C@@H]3C(=O)N(C(C)(C)C)C(=O)[C@@H]3CC[C@@H]12 | -0.0287 (inactive) | 0.109 | -0.315 | -3.44 (inactive)
28 | CCC=CCCC(OC(=O)c1ccc(Br)cc1)C1=CCCCC1=O (stereo unspecified) | 0.84 (inactive) | 0.49 | -0.713 | -3.22 (inactive)
29 | Cc1cc2c(c(=O)o1)[C@@H](O)[C@H]1O[C@H]1C2=O | -0.483 (inactive) | 0.274 | -0.807 | -1.3 (inactive)
30 | C#CCCCON=C1C[C@@H](O)[C@@H](O)[C@@H]2[C@@H]3C(=O)N(CCC(=O)OCC)C(=O)[C@@H]3CC[C@H]12 | 0.768 (inactive) | 0.493 | -0.206 | 1.24 (inactive)
31 | CC(C)CON=C1C[C@@H](O)[C@@H](O)[C@@H]2[C@@H]3C(=O)N(c4ccc(F)cc4F)C(=O)[C@@H]3CC[C@H]12 | 0.0163 (inactive) | 0.37 | 0.0017 | -0.224 (inactive)
32 | CO[C@H]1COC(=O)CC=C[C@H](C)COC(=O)[C@@H](C)NC(=O)CC=C[C@@H]1C | 0.0921 (inactive) | 0.424 | -1.19 | -1.07 (inactive)
33 | CC(C)(C)N1C(=O)[C@H]2[C@H]3[C@H](O)C=CC(=O)[C@@H]3CC[C@H]2C1=O | 0.127 (inactive) | 0.16 | -0.0484 | 0.14 (inactive)
34 | CCOC(=O)[C@H](CC(C)C)NC(=O)CCC1CC(OC(=O)NCCc2ccc(F)cc2)CC2(CCCC(COC(=O)NCCc3ccc(Cl)cc3)O2)O1 (stereo partly specified) | 1.08 (inactive) | 0.571 | -1.9 | -6.52 (inactive)
35 | COC(=O)[C@H](C)NC(=O)CCC1CC(OC(=O)NCCc2ccc(F)cc2)CC2(CCCC(COC(=O)NCCC(C)C)O2)O1 (stereo partly specified) | 0.162 (inactive) | 0.74 | -0.861 | -6.77 (inactive)
36 | COC(=O)NCC=Cc1nc(CCCO)co1 | -0.755 (inactive) | 0.432 | 0.316 | -2.8 (inactive)
37 | COC(=O)CC=C[C@@H](C)[C@@H](C=NOCC[C@@H]1C=C[C@H](OC(C)=O)[C@@H](COC(C)=O)O1)OC | -0.198 (inactive) | 0.239 | 1.13 | -1.14 (inactive)
38 | CO[C@H]1COC(=O)CC=C[C@H](C)[C@@H](OC)COC(=O)[C@H](C)COC(=O)CC=C[C@@H]1C | 0.163 (inactive) | -0.337 | 0.916 | 0.296 (inactive)
39 | CCOC(=O)NN=C1C[C@@H](O)[C@@H](O)[C@@H]2[C@@H]3C(=O)N(Cc4ccc5c(c4)OCO5)C(=O)[C@@H]3CC[C@H]12 | 2.21 (inactive) | -0.437 | -0.948 | -0.227 (inactive)
40 | CC(C)=CCCC(C)=CCON=C1C[C@@H](O)[C@@H](O)[C@@H]2[C@@H]3C(=O)N(c4ccc(F)cc4F)C(=O)[C@@H]3CC[C@@H]12 | -0.0619 (inactive) | 0.542 | -1.59 | -4.62 (inactive)
41 | COc1ccc(COC(=O)NN=C2C[C@@H](O)[C@@H](O)[C@@H]3[C@@H]4C(=O)N(c5ccc(F)cc5F)C(=O)[C@@H]4CC[C@H]23)cc1 | 0.051 (inactive) | 0.393 | -1.93 | -6.79 (inactive)
42 | CC(C)CON=C1C[C@@H](O)[C@@H](O)[C@@H]2[C@@H]3C(=O)N(C[C@@H]4CCCO4)C(=O)[C@@H]3CC[C@@H]12 | -0.0867 (inactive) | 0.205 | 0.192 | -0.771 (inactive)
43 | O=C1[C@H]2[C@H]3[C@H](O)[C@H](O)CC(=NOCc4ccccc4)[C@H]3CC[C@H]2C(=O)N1Cc1ccc2c(c1)OCO2 | -0.4 (inactive) | -0.267 | -0.437 | -3.74 (inactive)
44 | CC(CCN1CCCCc2nc(C)c(C)cc21)=NOC[C@@H](C)[C@H](OCc1ccccc1)C(C)C | -0.494 (inactive) | -0.3 | 0.318 | -2.47 (inactive)
